Data taken from PubChem BioAssay (Tox21).
Records with an inconclusive call do not appear. Activity calls are given as the source filed them. Unless noted, calls follow the shape of the dose curve; as a rule, active = well fitted curve in the direction sought with a large enough effect in the repeat runs; inconclusive = weak or mixed curves; inactive = no such curve, though single readings can be large; an effect the other way counts as inactive or inconclusive.

Columns and labels:
[1] = qHTS assay to identify small molecule antagonists of the thyroid receptor (TR) signaling pathway - cell viability counter screen (AID 743064); also: nearly all actives have a fitted effect of over 50% in size
Procedure, shortened: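 Same-well viability check: GH3.TRE-Luc cells stimulated with 1 nM T3 alongside test compound for 23.5 h, followed by CellTiter-Fluor fluorescence.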

[2] = system: thyroid hormone receptor (rat, GH3 cells); assay: qHTS assay to identify small molecule agonists of the thyroid receptor (TR) signaling pathway (AID 743066; calls by dose curve)
[3] = target: Estrogen receptor (Homo sapiens) (UniProt P03372); assay: qHTS assay to identify small molecule antagonists of the estrogen receptor alpha (ER-alpha) signaling pathway (AID 743069; active = well fitted curve in the direction sought with a large enough effect in the signal ratio in the repeat runs, not every such curve was filed as active; the % refers to the signal ratio)
Estrogen receptor (Homo sapiens), sequence (P03372 whole entry, looked up): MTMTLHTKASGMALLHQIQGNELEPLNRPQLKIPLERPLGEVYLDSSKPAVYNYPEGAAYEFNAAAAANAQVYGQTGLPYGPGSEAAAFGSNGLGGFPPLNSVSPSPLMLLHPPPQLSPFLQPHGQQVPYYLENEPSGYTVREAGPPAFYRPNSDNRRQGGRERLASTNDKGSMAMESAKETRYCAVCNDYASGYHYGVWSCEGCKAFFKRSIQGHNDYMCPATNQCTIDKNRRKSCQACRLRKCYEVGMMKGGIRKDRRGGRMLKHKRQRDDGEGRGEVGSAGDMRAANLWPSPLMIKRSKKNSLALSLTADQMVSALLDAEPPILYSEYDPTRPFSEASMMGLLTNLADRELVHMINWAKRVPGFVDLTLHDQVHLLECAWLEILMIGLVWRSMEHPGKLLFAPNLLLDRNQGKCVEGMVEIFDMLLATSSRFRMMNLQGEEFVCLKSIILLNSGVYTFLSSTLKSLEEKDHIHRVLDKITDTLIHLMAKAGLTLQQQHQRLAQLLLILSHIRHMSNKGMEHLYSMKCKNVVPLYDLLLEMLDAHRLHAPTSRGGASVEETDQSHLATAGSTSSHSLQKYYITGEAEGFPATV
Procedure, shortened: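 Compound effects are measured against 17beta-estradiol stimulation in HEK293 cells with a UAS-controlled beta-lactamase reporter for ER-alpha. Exposure lasts 18 hr at 37C; LiveBLAzer B/G FRET substrate follows for 2 hr at room temperature.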

[4] = target: Estrogen receptor (Homo sapiens) (UniProt P03372); assay: qHTS assay to identify small molecule agonists of the estrogen receptor alpha (ER-alpha) signaling pathway (AID 743075; calls by dose curve)
[5] = target: Estrogen receptor (Homo sapiens) (UniProt P03372); assay: qHTS assay to identify small molecule agonists of the estrogen receptor alpha (ER-alpha) signaling pathway using the BG1 cell line (AID 743079); also: nearly all actives have a fitted effect of over 20% in size
[6] = qHTS assay to identify small molecule antagonists of the estrogen receptor alpha (ER-alpha) signaling pathway using the BG1 cell line (AID 743080; calls by dose curve;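 also: BG1 cells stimulated with 17beta-estradiol alongside compound; series mostly up to about 70 µM; nearly all actives have a fitted effect of over 25% in size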)
Procedure, shortened: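 Seeding, 24 h rest, compound transfer from DMSO, 17beta-estradiol addition, 21.5 h incubation, CellTiter-Fluor (30 min, 37 C), then ONE-Glo (30 min, room temperature): this sequence was run on BG1-Luc-4E2 reporter cells.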

[7] = qHTS assay to identify small molecule antagonists of the estrogen receptor alpha (ER-alpha) signaling pathway using the BG1 cell line - cell viability counter screen (AID 743081);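 also: compound given together with 17beta-estradiol as the ER stimulus; series mostly up to about 70 µM; nearly all actives have a fitted effect of over 45% in size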
Aromatase (Homo sapiens) = Aromatase (Homo sapiens) (UniProt P11511); assay: qHTS assay to identify aromatase inhibitors (AID 743083); also: series mostly up to about 70 µM; nearly all actives have a fitted effect of over 55% in size
Aromatase (Homo sapiens), sequence (P11511 whole entry, looked up): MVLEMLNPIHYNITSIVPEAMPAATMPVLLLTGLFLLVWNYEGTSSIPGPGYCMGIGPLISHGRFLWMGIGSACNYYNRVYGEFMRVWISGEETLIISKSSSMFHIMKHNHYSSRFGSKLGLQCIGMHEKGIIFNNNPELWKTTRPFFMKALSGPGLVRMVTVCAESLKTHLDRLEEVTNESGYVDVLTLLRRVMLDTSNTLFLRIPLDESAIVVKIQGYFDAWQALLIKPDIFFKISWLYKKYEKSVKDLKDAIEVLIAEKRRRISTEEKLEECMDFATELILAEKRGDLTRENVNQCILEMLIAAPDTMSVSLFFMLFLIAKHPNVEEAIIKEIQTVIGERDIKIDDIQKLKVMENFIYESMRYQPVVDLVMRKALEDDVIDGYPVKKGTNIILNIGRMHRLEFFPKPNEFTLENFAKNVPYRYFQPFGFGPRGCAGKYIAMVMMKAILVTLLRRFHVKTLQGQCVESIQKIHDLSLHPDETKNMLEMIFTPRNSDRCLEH

[8] = qHTS assay to identify aromatase inhibitors - cell viability counter screen (AID 743084);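 also: cells stimulated with testosterone during compound exposure; nearly all actives have a fitted effect of over 55% in size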
[9] = target: Aryl hydrocarbon receptor (Homo sapiens) (UniProt P35869); assay: qHTS assay to identify small molecule that activate the aryl hydrocarbon receptor (AhR) signaling pathway (AID 743085);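 also: HG2L7.5c1 human HepG2 liver cells with stably integrated DRE-driven firefly reporter; series mostly up to about 70 µM; nearly all actives have a fitted effect of over 15% in size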
Aryl hydrocarbon receptor (Homo sapiens), sequence (P35869 whole entry, looked up): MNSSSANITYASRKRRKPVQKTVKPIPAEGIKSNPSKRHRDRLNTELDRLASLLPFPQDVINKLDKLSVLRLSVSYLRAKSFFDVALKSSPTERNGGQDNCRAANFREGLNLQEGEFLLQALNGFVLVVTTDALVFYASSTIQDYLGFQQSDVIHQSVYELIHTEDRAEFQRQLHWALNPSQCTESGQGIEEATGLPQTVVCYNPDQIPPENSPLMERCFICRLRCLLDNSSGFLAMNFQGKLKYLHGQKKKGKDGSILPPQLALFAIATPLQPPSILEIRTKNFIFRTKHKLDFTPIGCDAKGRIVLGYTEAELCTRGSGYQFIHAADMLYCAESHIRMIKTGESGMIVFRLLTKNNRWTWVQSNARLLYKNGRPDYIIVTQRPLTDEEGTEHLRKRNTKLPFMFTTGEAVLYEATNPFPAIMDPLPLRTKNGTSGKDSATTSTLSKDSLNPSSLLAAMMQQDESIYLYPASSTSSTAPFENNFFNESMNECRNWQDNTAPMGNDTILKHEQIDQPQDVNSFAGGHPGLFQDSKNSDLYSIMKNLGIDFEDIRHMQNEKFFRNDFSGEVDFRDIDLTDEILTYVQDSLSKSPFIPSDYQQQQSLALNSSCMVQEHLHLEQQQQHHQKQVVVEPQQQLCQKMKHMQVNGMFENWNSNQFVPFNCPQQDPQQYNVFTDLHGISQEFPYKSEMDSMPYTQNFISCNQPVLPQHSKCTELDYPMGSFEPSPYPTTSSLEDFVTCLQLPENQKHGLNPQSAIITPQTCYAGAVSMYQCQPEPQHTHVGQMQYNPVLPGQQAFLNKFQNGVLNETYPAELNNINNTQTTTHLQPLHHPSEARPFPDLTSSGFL
Procedure, shortened: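 Reporter assay in engineered HepG2 line HG2L7.5c1, whose plasmid carries twenty dioxin responsive elements upstream of firefly luciferase. Treatment lasted 24 h at 37C; ONE-Glo luminescence gauged induction.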

[10] = qHTS assay to identify small molecule that activate the aryl hydrocarbon receptor (AhR) signaling pathway - cell viability counter screen (AID 743086);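 also: HepG2 liver cells carrying the AhR DRE luciferase reporter; series mostly up to about 70 µM; nearly all actives have a fitted effect of over 45% in size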
Procedure, shortened: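 Cytotoxicity counter screen: CellTiter-Fluor signal (30 min, 37 C) in 4000 HepG2 cells/well carrying the DRE-luciferase reporter, following 24 h compound exposure at 37 C.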

[11] = target: Peroxisome proliferator-activated receptor gamma (Homo sapiens) (UniProt P37231); assay: qHTS assay to identify small molecule agonists of the peroxisome proliferator-activated receptor gamma (PPARg) signaling pathway (AID 743094; active = well fitted activation curve with a large enough effect in the signal ratio in the repeat runs, not every such curve was filed as active; the % refers to the signal ratio)
Peroxisome proliferator-activated receptor gamma (Homo sapiens), sequence (P37231 whole entry, looked up): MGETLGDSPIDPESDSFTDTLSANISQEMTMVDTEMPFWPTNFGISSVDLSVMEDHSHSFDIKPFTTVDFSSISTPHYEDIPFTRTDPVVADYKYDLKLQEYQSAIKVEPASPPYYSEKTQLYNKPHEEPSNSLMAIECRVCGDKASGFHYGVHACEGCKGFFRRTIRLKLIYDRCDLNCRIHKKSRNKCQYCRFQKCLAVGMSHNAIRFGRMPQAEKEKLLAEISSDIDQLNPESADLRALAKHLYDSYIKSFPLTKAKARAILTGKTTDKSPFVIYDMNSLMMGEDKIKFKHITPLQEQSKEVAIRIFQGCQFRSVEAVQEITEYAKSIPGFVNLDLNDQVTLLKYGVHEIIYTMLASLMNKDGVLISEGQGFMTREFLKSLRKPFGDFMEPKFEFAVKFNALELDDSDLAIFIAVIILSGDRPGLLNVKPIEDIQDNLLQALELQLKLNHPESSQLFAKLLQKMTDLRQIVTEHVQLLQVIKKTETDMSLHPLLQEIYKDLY
Procedure, shortened: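 GeneBLAzer PPARg UAS-bla HEK293H cells carrying a stably integrated beta-lactamase reporter were pre-incubated 5 h at 37C, then exposed to compounds in DMSO for 17 h at 37C; LiveBLAzer B/G FRET substrate was added for 1 h at room temperature and fluorescence read.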

[12] = target: Peroxisome proliferator-activated receptor gamma (Homo sapiens) (UniProt P37231); assay: qHTS assay to identify small molecule antagonists of the peroxisome proliferator-activated receptor gamma (PPARg) signaling pathway (AID 743191; calls by dose curve; also: series mostly up to about 63 µM; nearly all actives have a fitted effect of over 30% in size)
Procedure, shortened: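 Beta-lactamase reporter under UAS control in HEK293H PPARg-bla cells; compound treatment 17 h at 37C. Read-out: fluorescence intensity after 1 h room-temperature incubation with LiveBLAzer B/G FRET substrate.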

[13] = qHTS assay for small molecule agonists of the antioxidant response element (ARE) signaling pathway (AID 743202; active = well fitted activation curve with a large enough effect in the signal ratio in the repeat runs, not every such curve was filed as active; the % refers to the signal ratio)
Procedure, shortened: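 An ARE-responsive beta-lactamase gene stably integrated in HepG2 cells serves as reporter. After 5 h plating and 16 h compound incubation at 37 C, fluorescence of the B/G FRET substrate was measured.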

[14] = qHTS assay for small molecule agonists of the antioxidant response element (ARE) signaling pathway - cell viability counter screen (AID 743203; calls by dose curve; also: nearly all actives have a fitted effect of over 55% in size)
Procedure, shortened: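 CellSensor ARE-bla HepG2 cells, 2,000 per well, rested 5 hrs at 37C/5% CO2, then exposed to compound in DMSO for 16 hrs; viability read as CellTiter-Glo luminescence after 30 min at room temperature, in the reporter wells.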

[15] = qHTS assay for small molecule activators of the heat shock response signaling pathway - cell viability counter screen (AID 743209); also: nearly all actives have a fitted effect of over 50% in size
Procedure, shortened: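 CellSensor HSE-bla HeLa cells, plated overnight at 37 C/5% CO2, were exposed to compounds in DMSO for 5 h at 37 C. Viability was then read in the same wells by CellTiter-Glo luminescence after 30 min at room temperature.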

[16] = qHTS assay for small molecule activators of the heat shock response signaling pathway (AID 743210; active = well fitted activation curve with a large enough effect in the signal ratio in the repeat runs, with a control signal flat, not every such curve was filed as active; the % refers to the signal ratio;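 also: HeLa cells with beta-lactamase reporter driven by heat shock elements; series mostly up to about 63 µM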)
Procedure, shortened: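 In HSE-bla HeLa cells, 5 h compound incubation (37 C) precedes addition of LiveBLAzer B/G substrate; after 2.5 h at room temperature, fluorescence intensity indicates reporter induction.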

[17] = qHTS assay to identify small molecule antagonists of the thyroid receptor (TR) signaling pathway (AID 743065); also: series mostly up to about 70 µM; nearly all actives have a fitted effect of over 55% in size
Procedure, shortened: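 Antagonism measured as loss of luciferase signal in GH3 cells stably carrying a TRE-luciferase reporter, co-treated with compound and T3 (1 nM final) for 23.5 h at 37 C. Viability was read in the same well by CellTiter-Fluor.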

[18] = qHTS assay to identify small molecule antagonists of the estrogen receptor alpha (ER-alpha) signaling pathway - cell viability counter screen (AID 743074; calls by dose curve;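 also: HEK293 cells carrying ER-alpha-UAS-bla reporter stimulated with 17beta-estradiol; nearly all actives have a fitted effect of over 45% in size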)
[19] = qHTS assay to identify small molecule antagonists of the peroxisome proliferator-activated receptor gamma (PPARg) signaling pathway - cell viability counter screen (AID 743194); also: nearly all actives have a fitted effect of over 55% in size
Procedure, shortened: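 Viability was measured as CellTiter-Glo luminescence in GeneBLAzer PPARg UAS-bla HEK293H cells. These cells had been exposed 17 h at 37 C to compounds together with rosiglitazone at 50 nM final, with the beta-lactamase readout taken in the same wells.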

Measured: Potency

CCC(=O)/C=C/c1ccc(OC)cc1
not listed: [17] | [18] | [19]
inactive: all other assays above

C#CC(C)(O)CC(C)C (stereo unspecified)
not listed: [1] | [3] | [4] | [5] | [6]
inactive: all other assays above

CCCCCCCCCCCCI
inactive: [17] | [2] | [18] | [7] | [10] | [19] | [13] | [14] | [15] | [16]

CC(C)(C)N(CCO)CCO
not listed: [1]
inactive: all other assays above

Cn1cnc2c(=O)[nH]c(N)nc21
not listed: [1] | [3] | [4] | [5] | [6] | [12] | [18]
inactive: all other assays above

COc1cc(C(=O)N2CCOCC2)cc(OC)c1OC
not listed: [1] | [3] | [4] | [5] | [6] | [11] | [12]
inactive: all other assays above

Nc1ccn(C2CO[C@H](CO)O2)c(=O)n1 (stereo partly specified)
not listed: [1] | [12] | [16]
inactive: all other assays above

CC(C)(O)C(=O)c1ccc(OCCO)cc1
not listed: [1] | [18] | [19]
inactive: all other assays above

C#CC(O)CCCCC (stereo unspecified)
not listed: [1] | [3] | [4] | [5] | [6] | [12]
inactive: all other assays above

c1ccc2cnncc2c1
not listed: [1]
inactive: all other assays above

CC1=CC(=O)CCC1
not listed: [1] | [3] | [4] | [5] | [6] | [19]
inactive: all other assays above

CCCc1ccc(N)cc1
not listed: [1] | [6]
inactive: all other assays above

CCCc1ccccc1O
not listed: [1] | [3] | [4] | [5] | [6] | [13] | [16]
inactive: all other assays above

CCN1CCN(c2cc3c(cc2F)c(=O)c(C(=O)O)cn3C2CC2)CC1
not listed: [1] | [3] | [4] | [5] | [6] | [8]
inactive: all other assays above

Cc1ccccc1C(=O)O
not listed: [1] | [3] | [4] | [5] | [6] | [8] | [16]
inactive: all other assays above

CSc1ccc(C=O)cc1
not listed: [1] | [3] | [4] | [5] | [6] | [11]
inactive: all other assays above

CCc1cc(S(=O)(=O)O)c2cc(C(C)C)cccc1-2
not listed: [1] | [13] | [18] | [19]
inactive: all other assays above
